# Experimental data reported in PubChem BioAssay (NCATS).
# Values joined by “and” are separate entries in the source; they are usually repeats but may differ in a detail not shown here. Identical values can stand only once. Inconclusive results are not listed. A number with no mark means an inactive call. Active and inactive are the calls of the source. The call rests on the fitted dose curve; in most records, active means well fitted inhibition curve with a large enough effect; inconclusive means small, poorly fitted or top-dose-only effect; inactive means flat fitted curve, though single readings scatter.
# How the values were obtained:
# CRL-7250 = normal cell line; experiment: Cytotoxic Profiling of Annotated Libraries Using Quantitative High-Throughput Screening (AID 1296008); details: Five cell lines viability, CellTiter-Glo ATP luminescence, 48-72 h; max response: stronger effect = lower value; further: nearly all actives have a fitted effect of over 60% in size
# Outline: (§1)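 Cells exposed to compounds for 48 or 72 hr at 37 degrees Celsius. Viability read as ATP-coupled luminescence with CellTiter-Glo after 10 min at room temperature.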
# HEK293 = experiment: as above; details: Five cell lines viability, CellTiter-Glo ATP luminescence, 48-72 h; max response: stronger effect = lower value
# Outline: as §1
# On the % scale 0 is the no-effect control and ±100 the full control effect; potency means the concentration at half of the fitted maximal effect.
structure (smiles),measurement,setting,value
COCCOCCO,max response,CRL-7250,-4.64%
same,max response,HEK293,-2.65%
O=S(=O)(O)C(F)(F)C(F)(F)C(F)(F)C(F)(F)F,max response,CRL-7250,-7.36%
same,outcome,HEK293,inactive
CCc1c(C(=O)C(N)=O)c2c(OCC(=O)O)cccc2n1Cc1ccccc1,max response,CRL-7250,2.27% and 4.29%
same,max response,HEK293,-0.0349%
CO/C=C(/C(=O)OC)c1ccccc1Oc1cc(Oc2ccccc2C#N)ncn1,Potency,CRL-7250,19300 nM (active)
same,Potency,HEK293,8630 nM (active)
O=S(=O)(F)Cc1ccccc1,outcome,CRL-7250,inactive
same,outcome,HEK293,inactive
CC(O)CN1CCN(CC(=O)[O-])CCN(CC(=O)[O-])CCN(CC(=O)[O-])CC1.[Gd+3] (stereo not drawn),outcome,CRL-7250,inactive
same,max response,HEK293,-21.1%
C=CCON=C(C[C@H]1O[C@@H]2O[C@]3(C)CC[C@@H]4[C@H](C)CC[C@@H]([C@H]1C)[C@@]24OO3)[C@H]1O[C@@H]2O[C@]3(C)CC[C@H]4[C@H](C)CC[C@@H]([C@@H]1C)[C@@]24OO3,Potency,CRL-7250,935 nM (active)
same,Potency,HEK293,235 nM (active)
CC(=Cc1csc(C)n1)[C@@H]1C[C@H]2O[C@]2(C)CCC[C@H](C)[C@@H](O)[C@@H](C)C(=O)C(C)(C)[C@@H](O)CC(=O)O1,max response,CRL-7250,-93.2%
same,max response,HEK293,-85.5%
CS(=O)(=O)c1ccc(C(=O)C2C(=O)CCCC2=O)c([N+](=O)[O-])c1,max response,CRL-7250,-5.31%
same,max response,HEK293,-9.25%
COc1ccc2c(c[n+](C)c3c4cc5c(cc4ccc23)OCO5)c1OC,Potency,CRL-7250,16600 nM (active)
same,Potency,HEK293,2960 nM (active)
C[C@@]12OC(=O)[C@]1([C@@H](O)[C@@H]1C=CCCC1)NC(=O)[C@H]2CCCl,Potency,CRL-7250,209 nM (active)
same,Potency,HEK293,74.3 nM (active)
COc1cc([C@@H]2c3cc4c(cc3[C@@H](O)C3COC(=O)C32)OCO4)cc(OC)c1O (stereo partly drawn),Potency,CRL-7250,83.3 nM (active)
same,Potency,HEK293,37.2 nM (active)
O=C(Oc1ccc([N+](=O)[O-])cc1)N1CCN(Cc2cccc(Oc3ccccc3)c2)CC1,max response,CRL-7250,-6.9% and 1.64%
same,max response,HEK293,1.27%
CC[C@@]1(O)C(=O)OCc2c1cc1n(c2=O)Cc2cc3ccccc3nc2-1,Potency,CRL-7250,418 nM (active)
same,Potency,HEK293,41.8 nM (active)
O=[N+]([O-])/N=C1\NCCN1Cc1ccc(Cl)nc1,max response,CRL-7250,-0.312%
same,outcome,HEK293,inactive
CC(C)(C)[C@]1(O)C[C@@H]2OC(=O)C[C@@]23C(=O)O[C@@H]2OC(=O)[C@H](O)C213 (stereo partly drawn),max response,CRL-7250,2.16%
same,outcome,HEK293,inactive
CC(C)(C)c1cc(C=C(C#N)C#N)cc(Br)c1O,outcome,CRL-7250,inactive
same,max response,HEK293,-8.76%
CCOC(=O)c1cncn1[C@H](C)c1ccccc1,max response,CRL-7250,2.73%
same,outcome,HEK293,inactive
CC(=O)NCCc1c[nH]c2ccccc12,max response,CRL-7250,-10.8%
same,max response,HEK293,-1.55%
CCCCC(CC)COC(=O)c1ccccc1C(=O)OCC(CC)CCCC (stereo not drawn),max response,CRL-7250,-5.66%
same,outcome,HEK293,inactive
C[C@@H]1CC[C@H]2[C@@H](C)C(=O)O[C@@H]3O[C@@]4(C)CC[C@H]1[C@]32OO4,max response,CRL-7250,-21.1%
same,Potency,HEK293,1660 nM (active)
C[C@H]([C@H](O)CCC(C)(C)O)[C@H]1CC[C@@]2(O)C3=CC(=O)[C@@H]4C[C@@H](O)[C@@H](O)C[C@]4(C)[C@@H]3CC[C@]12C,max response,CRL-7250,-2.7%
same,outcome,HEK293,inactive
CC[C@@H](C(N)=O)N1CCCC1=O,max response,CRL-7250,0.0308%
same,outcome,HEK293,inactive
CC(C)[C@]12O[C@H]1[C@@H]1O[C@]13[C@]1(O[C@H]1C[C@H]1C4=C(CC[C@@]13C)C(=O)OC4)[C@@H]2O,Potency,CRL-7250,82 nM (active)
same,Potency,HEK293,7.3 nM (active)
Oc1ccc2c3c1O[C@H]1[C@@H](O)C=C[C@H]4[C@@H](C2)NCC[C@@]341,max response,CRL-7250,-20.7%
same,max response,HEK293,-17.4%
Nc1ccc(Sc2ccc(N)cc2)cc1,max response,CRL-7250,-36.8%
same,max response,HEK293,-4.95%
CC(C)[C@]12O[C@@H]1[C@@H]1O[C@]13[C@]1(O[C@H]1C[C@@H]1C4=C(CC[C@@]13C)C(=O)OC4)[C@H]2O,max response,CRL-7250,-124%
same,max response,HEK293,-111%
C#C[C@]1(O)C=C[C@@H]2[C@@H]3CCC4=CC(=O)CC[C@@H]4[C@H]3CC[C@@]21CC,max response,CRL-7250,-4.4%
same,max response,HEK293,-3.75%
CC(N[C@H]1C[C@H]1c1ccccc1)c1ccc2c(c1)OCCO2 (stereo partly drawn),max response,CRL-7250,1.35% and -26.3%
same,max response,HEK293,0.032% and -12.5%
